# Measured values published in PMC5540273 (PLoS ONE, 2017).
# Experiments:
# Settings in all cases: concentration: 1 μM,replicates: in singlicate; n = 1
# CDK8 = tested on: CDK8
# CDK9 = tested on: CDK9
# CDKL1 = tested on: CDKL1
# CDKL2 = tested on: CDKL2
# CDKL3 = tested on: CDKL3
# CDKL5 = tested on: CDKL5
# CHEK1 = tested on: CHEK1
# CHEK2 = tested on: CHEK2
# CIT = tested on: CIT
# CLK1 = tested on: CLK1
# CLK2 = tested on: CLK2
# CLK3 = tested on: CLK3
# CLK4 = tested on: CLK4
# CSF1R-autoinhibited = tested on: CSF1R-autoinhibited
# CSF1R = tested on: CSF1R
# CSK = tested on: CSK
# CSNK1A1L = tested on: CSNK1A1L
# CSNK1A1 = tested on: CSNK1A1
# CSNK1D = tested on: CSNK1D
# CSNK1E = tested on: CSNK1E
# 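Also: KINOMEscan kinase panel screen.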
Compound,%Inh (CDK8),%Inh (CDK9),%Inh (CDKL1),%Inh (CDKL2),%Inh (CDKL3),%Inh (CDKL5),%Inh (CHEK1),%Inh (CHEK2),%Inh (CIT),%Inh (CLK1),%Inh (CLK2),%Inh (CLK3),%Inh (CLK4),%Inh (CSF1R-autoinhibited),%Inh (CSF1R),%Inh (CSK),%Inh (CSNK1A1L),%Inh (CSNK1A1),%Inh (CSNK1D),%Inh (CSNK1E)
COc1cc2nccc(Nc3ccc(Oc4ccccc4)cc3)c2cc1OC.Cl [GI261656],38%,0%,0%,10%,0%,0%,0%,67%,0%,19%,0%,0%,0%,26%,14%,91.9%,0%,0%,0%,41%
CCN1CCN(CCCC(=O)Nc2n[nH]c3nc(-c4ccc(O)cc4)c(Br)cc23)CC1 [SB-731579],14%,0%,23%,73%,2%,86%,0%,15%,63%,47%,8%,66%,45%,0%,0%,0%,0%,5%,0%,0%
CCOC(=O)N1CCC(n2cnc(-c3ccc(F)cc3)c2-c2ccnc(N)n2)CC1 [SB-219952],22%,0%,7%,0%,30%,13%,0%,2%,41%,0%,0%,2%,2%,22%,70%,11%,74%,97.8%,94.8%,99.7%
CS(=O)c1ccc(-c2coc3ccc(-c4n[nH]c(=O)o4)cc23)cc1 (centres unmarked),91.1%,0%,10%,0%,12%,0%,0%,42%,0%,20%,25%,3%,33%,10%,4%,0%,7%,7%,0%,0%
Cc1ccc2c(-c3ccnc(Nc4ccc(C(F)(F)F)cc4)n3)cnn2n1 [GW819776],36%,23%,39%,69%,77%,61%,0%,0%,19%,83%,72%,31%,67%,0%,11%,0%,0%,7%,31%,19%
CC(=O)c1c(-c2ccncc2)[nH]c(-c2ccncc2)c1C [GW493036],0%,87%,0%,43%,16%,35%,83%,0%,100%,99.8%,82%,65%,96.1%,19%,12%,8%,79%,93.4%,93.7%,90%
COC(=O)c1cccc(NC(=O)NC2CCN(c3ccnc(NCc4ccc(F)cc4)n3)CC2)c1 [GSK1379860],23%,0%,0%,11%,0%,4%,18%,0%,33%,28%,0%,11%,10%,12%,1%,0%,23%,0%,4%,37%
Cl.Cl.NC[C@H](CC1CCCCC1)NC(=O)c1ccc(-c2ccnc3[nH]ccc23)s1 [GSK1581428],11%,39%,23%,51%,89%,44%,96.8%,27%,99%,85%,82%,63%,90%,0%,85%,0%,69%,77%,80%,82%
Cn1cc(-c2cccc3c(N)c(C(N)=O)nnc23)cn1,33%,0%,32%,12%,7%,0%,0%,0%,10%,74%,78%,20%,75%,0%,0%,19%,21%,72%,32%,25%
CCCC(=O)Nc1n[nH]c2ncccc12 [SB-601436],0%,0%,0%,0%,0%,0%,0%,0%,0%,2%,0%,22%,0%,0%,0%,8%,4%,0%,0%,2%
O=C(Nc1ccc(Oc2ccc3nc(NC(=O)C4CC4)cn3n2)c(F)c1)c1cccn(-c2ccccc2)c1=O,63%,6%,45%,74%,25%,0%,0%,0%,30%,1%,0%,0%,0%,0%,100%,0%,15%,39%,0%,0%
Cc1ccc(Nc2ccnc(Nc3ccc4c(c3)CS(=O)(=O)C4)n2)cc1O.Cl [GW579362],38%,37%,36%,41%,0%,0%,0%,14%,69%,81%,16%,82%,81%,76%,97.5%,48%,8%,0%,3%,21%
COc1cccc(OC)c1C(=O)Nc1cccc(-c2nn3ccccc3c2-c2ccnc(Nc3cccc(F)c3)n2)c1 [GSK361065],0%,0%,15%,6%,3%,0%,13%,0%,36%,21%,21%,0%,0%,4%,60%,18%,0%,25%,9%,64%
COc1cc2c(Nc3ccc(NC(=O)c4ccccc4)cc3)ncnc2cc1OCCCN1CCOCC1 [GSK301329],0%,0%,23%,30%,0%,0%,0%,58%,9%,10%,0%,100%,6%,0%,18%,4%,9%,7%,3%,59%
Cn1ccc2ncnc(Oc3ccc(NC(=O)Nc4ccnc(C(F)(F)F)c4)c(Cl)c3)c21,95.5%,0%,34%,3%,0%,19%,0%,2%,18%,0%,0%,0%,0%,6%,92.3%,0%,16%,0%,0%,0%
COC(=O)c1cccc(NC(=O)NC2CCN(c3ccnc(Nc4cc(OC)c(OC)c(OC)c4)n3)C2)c1 (centres unmarked) [GSK1379767],56%,1%,14%,67%,0%,0%,0%,58%,10%,0%,0%,0%,8%,34%,26%,0%,0%,28%,0%,13%
CN(c1ccc2c(c1)nc(NCc1ccc(F)cc1)n2C)c1ccnc(Nc2ccc(CS(C)(=O)=O)cc2)n1.Cl [GW813244],2%,57%,30%,40%,20%,0%,0%,0%,86%,13%,46%,0%,17%,62%,100%,0%,5%,28%,10%,0%

Compound,%Inh (CDK8),%Inh (CDK9),%Inh (CDKL1),%Inh (CDKL2),%Inh (CDKL3),%Inh (CDKL5),%Inh (CHEK1),%Inh (CHEK2),%Inh (CIT),%Inh (CLK1),%Inh (CLK2),%Inh (CLK3),%Inh (CLK4),%Inh (CSF1R-autoinhibited),%Inh (CSF1R),%Inh (CSK),%Inh (CSNK1A1L),%Inh (CSNK1A1),%Inh (CSNK1D),%Inh (CSNK1E)
Cn1ccc2ncnc(Oc3ccc(NC(=O)Nc4cncc(C(F)(F)F)c4)c(Cl)c3)c21,95%,0%,0%,0%,0%,0%,0%,9%,44%,0%,7%,0%,7%,0%,99.4%,0%,0%,0%,0%,0%
Cc1ccc(CC(=O)N2CCc3cc(-c4cn(C)c5ncnc(N)c45)ccc32)cc1 [GSK2634758],83%,0%,8%,0%,0%,0%,1%,17%,19%,13%,0%,0%,0%,21%,79%,100%,14%,0%,16%,66%
Cn1ccc2ncnc(Oc3ccc(NC(=O)Nc4cnn(C(C)(C)C)c4)c(Cl)c3)c21,97.1%,0%,21%,10%,19%,26%,3%,0%,39%,0%,12%,5%,9%,28%,99.9%,0%,0%,0%,0%,2%
Cn1ccc2ncnc(Oc3ccc(NC(=O)Nc4cc(C(C)(C)C)on4)c(Cl)c3)c21,90.9%,6%,48%,26%,17%,32%,0%,7%,63%,0%,95.1%,0%,10%,43%,100%,0%,15%,6%,6%,0%
Cc1cccc(-c2nc(Nc3ccncc3)c3sccc3n2)n1 [GW869641],8%,11%,22%,0%,15%,31%,0%,0%,96.6%,4%,15%,23%,22%,42%,10%,7%,17%,65%,90%,94.9%
CC(C(=O)NC1CCN(c2ccnc(Nc3ccc(F)cc3)n2)C1)c1ccc(Cl)cc1 (centres unmarked) [GSK1379713],23%,0%,0%,1%,0%,0%,15%,0%,28%,15%,0%,0%,8%,0%,0%,0%,3%,22%,0%,3%
COc1cc2ncn(-c3cc(OCC4CCCCC4)c(C(N)=O)s3)c2cc1OC [GSK204559],5%,0%,0%,1%,0%,0%,0%,0%,10%,35%,2%,5%,33%,0%,19%,0%,22%,0%,10%,0%
O=C(NOCC1CC1)c1cc(Br)c(F)c(F)c1Nc1ccc(I)cc1Cl,0%,0%,8%,0%,0%,0%,0%,0%,0%,0%,9%,0%,0%,0%,0%,0%,0%,1%,0%,0%
OCCn1cc(-c2cnc3nnn(Cc4ccc5ncccc5c4)c3n2)cn1,0%,8%,0%,0%,10%,0%,0%,6%,0%,16%,0%,0%,0%,25%,0%,33%,0%,15%,0%,0%
CCn1c(-c2nonc2N)nc2cncc(CNC3CCNCC3)c21.Cl [SB-747651],24%,0%,0%,20%,0%,0%,48%,0%,24%,31%,17%,7%,56%,0%,10%,0%,19%,0%,26%,21%
O=c1[nH]cc(-c2ccc(O)cc2)c2sc(-c3ccncc3)cc12 [GSK1033723],27%,6%,7%,9%,0%,0%,0%,10%,45%,95.7%,67%,19%,95.9%,2%,25%,5%,13%,57%,41%,46%
CC(=O)Nc1nc2cnc(Nc3cc(NC(=O)c4cccc(CC(C)(C)C#N)c4)ccc3C)nc2s1,67%,10%,50%,99.5%,41%,0%,0%,28%,68%,0%,0%,0%,7%,28%,99.7%,7%,11%,31%,6%,0%
C[C@@H]1CNc2c(sc3ccc4nc(-c5ccncc5)ccc4c23)C(=O)N1,7%,44%,11%,0%,5%,0%,0%,18%,22%,92.9%,94%,32%,81%,3%,8%,19%,66%,95%,34%,29%
Cl.Nc1n[nH]c2cc(-c3ccccn3)ccc12 [GSK2189892],13%,7%,4%,24%,0%,0%,18%,0%,25%,23%,0%,18%,31%,0%,8%,0%,0%,0%,0%,21%
C[C@@H]1CCN(C(=O)N2CCCC2)C[C@@H]1N(C)c1ncnc2[nH]ccc12,24%,0%,24%,11%,0%,5%,9%,0%,13%,4%,8%,0%,24%,0%,0%,0%,0%,27%,0%,13%
COc1ccc(Nc2nccc(N3CCC(NC(=O)c4cccc(C#N)c4)C3)n2)cc1 (centres unmarked) [GSK1379730],17%,0%,24%,0%,0%,0%,0%,0%,0%,11%,0%,5%,21%,24%,0%,0%,11%,0%,29%,27%
Cn1ccc2ncnc(Oc3ccc(NC(=O)Nc4cccc(C(F)(F)F)c4)c(Cl)c3)c21,95.9%,2%,29%,8%,6%,0%,0%,0%,57%,0%,1%,0%,0%,18%,99.5%,15%,0%,0%,0%,0%
